Here are results for 46 molecules from ChEMBL document CHEMBL3988442, “University of Dundee, Small-Polar-MMV Screening Library” (2021).

Test [1] concerns the target T1, Aspartate--tRNA(Asp/Asn) ligase (Mycobacterium tuberculosis (strain ATCC 25618 / H37Rv)) (UniProt P9WFW3). Also: in the data most compounds retested in dose-response had high values.
T1 sequence (whole entry): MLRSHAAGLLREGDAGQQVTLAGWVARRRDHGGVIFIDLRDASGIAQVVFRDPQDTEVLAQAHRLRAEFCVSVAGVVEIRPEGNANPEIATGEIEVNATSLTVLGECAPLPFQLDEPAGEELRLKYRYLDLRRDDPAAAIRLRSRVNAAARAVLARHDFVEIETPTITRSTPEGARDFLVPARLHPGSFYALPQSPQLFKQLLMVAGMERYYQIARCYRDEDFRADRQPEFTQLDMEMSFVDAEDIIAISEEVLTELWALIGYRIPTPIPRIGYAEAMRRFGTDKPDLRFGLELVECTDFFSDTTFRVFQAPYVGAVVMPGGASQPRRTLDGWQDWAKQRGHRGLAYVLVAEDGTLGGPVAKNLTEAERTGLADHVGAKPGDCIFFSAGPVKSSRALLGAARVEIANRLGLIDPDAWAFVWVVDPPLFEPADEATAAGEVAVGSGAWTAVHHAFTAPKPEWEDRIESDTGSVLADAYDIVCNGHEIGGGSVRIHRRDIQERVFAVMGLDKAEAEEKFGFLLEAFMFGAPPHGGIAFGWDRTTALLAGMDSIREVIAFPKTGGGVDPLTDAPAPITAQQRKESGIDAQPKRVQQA
Briefly: Assay for Asp RNA synthetase-1 from Mycobacterium tuberculosis. Type of test: functional. On the set-up: scale not given: direction of the effect not stated beside the values. The note with it: 30 µM.

In test [2] the target is Shiga toxin 2 (Escherichia coli O157:H7) (UniProt P09385+P09386). Briefly: E. coli 0.157:H7 Shiga Toxin SOP - stx2 screening assay. Further details: scale not given: direction of the effect not stated beside the values. The note with it: 30 µM. Type of test: functional.

Regarding `CCc1ccccc1C(=O)N1CCN(S(C)(=O)=O)[C@@H](C)C1`, the results for the Percent Effect in test [1] and in test [2] were 0.259% and -3%, respectively.

On to `Cc1c(C2CCCN(C(=O)Cc3ccccn3)C2)n2c(nc1=O)CCC2` (configuration not stated), for which the Percent Effect in test [1] is 2.63%; in test [2], -14.2%.

For the molecule `CCO[C@@H]1CC[C@H]2[C@H]1OCCN2C(=O)C1CCOCC1`, the Percent Effect in test [1] is -5.84%; in test [2] it was 8.02%.

With `c1ccc(N2CCCC3(COCCN(c4nccs4)C3)C2)nc1` (configuration not stated), the Percent Effect in test [1] was 3.08%; in test [2] it was -3.13%.

On to `CCOc1cc(/C=C/c2ncc(C(=O)O)s2)cc(Cl)c1OC`, for which the Percent Effect in test [1] is -1.24%; in test [2], -0.531%.

Take `Cc1cnc(CN2CCOC(Cn3nc(C)nc3C)C2)cn1` (configuration not stated): the results for the Percent Effect in test [1] and in test [2] were -1.8% and -9.64%, respectively.

Consider `COC(=O)N1CCCC(C(=O)NCc2cc3cccc(OC)c3o2)C1` (configuration not stated), for which the Percent Effect in test [1] was -0.457%; in test [2] it was 14.7%.

With `Cc1cc(CN2CCN(C(C)c3nc(C4CC4)no3)CC2)no1` (configuration not stated), the Percent Effect in test [1] was 3.89%; in test [2], -2.55%.

Take `CC(=O)N1CCCC1c1csc(Nc2cnccn2)n1` (configuration not stated): the figures for the Percent Effect in test [1] and in test [2] were 3.49% and 29.9%, respectively.

For the molecule `c1ccc2c(N3CCCC3Cn3cccn3)ncnc2c1` (configuration not stated), the Percent Effect is 0% in test [1] and -23.1% in test [2].

For `O=C(CCN1CCCN(c2nccs2)CC1)Nc1ccccc1`, the Percent Effect in test [1] is -1.81%; in test [2], -52.2%.

Consider `CC(NC(=O)N(C)Cc1ccsc1)c1ccc2c(c1)NC(=O)CO2` (configuration not stated), for which the Percent Effect in test [1] is -2.41%; in test [2], 18.1%.

On to `c1ccc(Cn2ccnc2CN2CCCC2c2noc(C3CC3)n2)cc1` (configuration not stated), for which the Percent Effect in test [1] was 6.6%; in test [2] it was -32.8%.

Regarding `O=C(C1CCOCC1)N1C[C@@H]2[C@@H](C1)OCC(=O)N2Cc1ccncc1`, the results for the Percent Effect in test [1] and in test [2] were -2.99% and -3.94%, respectively.

Consider `O=C(CN1CCCCC1Cn1cncn1)NC1CCN(C2CC2)CC1` (configuration not stated), for which the Percent Effect in test [1] is -0.234%; in test [2], -4.41%.

Consider `CCNC(=O)N(C)Cc1ccc(SC)c(OC)c1`, for which the Percent Effect in test [1] came to 4.58%; in test [2], 0.0534%.

As for `CC1CCN(C(=O)c2cccc3ncccc23)CC1`, the figures for the Percent Effect in test [1] and in test [2] were -1.51% and 5.74%, respectively.

On to `Cc1nnc2n1CCN(CCC(=O)Nc1sccc1C#N)C2`, for which the results for the Percent Effect in test [1] and in test [2] were 1.26% and 22.9%, respectively.

Turning to `COC(=O)C(C)(C)NC(=O)C1CC(=O)N(C)C1` (configuration not stated), the Percent Effect is -1.62% in test [1] and -22.5% in test [2].

Regarding `Fc1cnc(N2CCOC3(CCN(Cc4ccsc4)CC3)C2)nc1`, the Percent Effect was 14.1% in test [1] and -18% in test [2].

Consider `O=C(Cn1ccnc1)N1C[C@@H]2CC[C@H](Oc3ccccc3)[C@@H]2C1`, for which the Percent Effect in test [1] was 5.52%; in test [2], 2.5%.

As to `Cc1cc(C)c(CNC(=O)NCCOc2ccc3c(c2)CCC3)c(=O)[nH]1`, the results for the Percent Effect in test [1] and in test [2] were -2.17% and 15%, respectively.

On to `CCc1noc(C)c1C(=O)N1CCCC1c1c(C)nn(C)c1OC` (configuration not stated), for which the Percent Effect was -3.25% in test [1] and 5.57% in test [2].

Take `c1ccc(-c2noc(CNC3CCc4ncnn4C3)n2)nc1` (configuration not stated): the Percent Effect in test [1] was 0.903%; in test [2], 16.9%.

For `CCNC(=O)Nc1ccc2c(ccn2CC(=O)N(CC)CC)c1`, the Percent Effect in test [1] was -3.17%; in test [2], 30.4%.

With `O=C(c1cc(=O)[nH]c(=O)[nH]1)N1CCCCC1c1ccc(F)cc1` (configuration not stated), the Percent Effect was 0.947% in test [1] and -12.6% in test [2].

On to `CN1CCCc2cc(NC(=O)N3CCOC(C(N)=O)C3)ccc21` (configuration not stated), for which the Percent Effect in test [1] is -0.684%; in test [2] it was -77.6%.

On to `CC(C)c1ncncc1C(=O)N1CCCN(Cc2cccs2)CC1`, for which the figures for the Percent Effect in test [1] and in test [2] were -3.79% and 6.52%, respectively.

With `COC[C@@H]1CC[C@H]2[C@H](CCN2S(=O)(=O)c2cccc(C)c2)O1`, the Percent Effect in test [1] is 3.92%; in test [2] it was -4.66%.

On to `Cn1cc(-c2csc(N3CCOCC3)n2)cn1`, for which the Percent Effect in test [1] is 2.54%; in test [2], -13%.

Turning to `CC1CN(C)c2ccccc2CN1C(=O)c1ccc[nH]1` (configuration not stated), the Percent Effect in test [1] was 4.95%; in test [2] it was -9.14%.

As to `COCC1c2nnn(CC3CC3)c2CCN1C(=O)c1ccnnc1` (configuration not stated), the Percent Effect was -4.7% in test [1] and -8.58% in test [2].

With `Cc1cc(C2CCCN(CCc3ccccn3)C2)n[nH]1` (configuration not stated), the Percent Effect in test [1] is -5.34%; in test [2], -1.21%.

Consider `CC(C)c1nn(CC(=O)N2CCCCC2)c(=O)c2c1cnn2C(C)(C)C`, for which the Percent Effect in test [1] is -5.41%; in test [2], 2.7%.

For `COc1ccccc1OCC(=O)NS(=O)(=O)c1ccccc1Br`, the figures for the Percent Effect in test [1] and in test [2] were 5.46% and -14.2%, respectively.

For `CC(C)C(=O)N1CCC(c2nc(O)cc(-c3ccncc3)n2)CC1`, the Percent Effect in test [1] was -2.46%; in test [2], 3.51%.

Regarding `Cn1cc(C(=O)NCC2CCN(C(=O)NCC(F)(F)F)CC2)cn1`, the Percent Effect in test [1] is 2.43%; in test [2] it was -39.4%.

As to `Cc1nc(N2CCOCC2)nc2c1CCN(Cc1cccnc1)CC2`, the Percent Effect is 2.91% in test [1] and -7% in test [2].

As to `Cc1cc(C(=O)N2CCCC2Cn2nc(C)cc2C)on1` (configuration not stated), the Percent Effect in test [1] amounted to 0.681%; in test [2], 20%.

As to `CC(C)Cc1nc(OCC(=O)O)c(C#N)c2c1CCC2`, the Percent Effect in test [1] was 0.639%; in test [2] it was -5.61%.

Turning to `O=C(NCCn1ccnc1)N1CCN(Cc2cccs2)CC1`, the figures for the Percent Effect in test [1] and in test [2] were 0.0694% and -34.2%, respectively.

With `CCCc1n[nH]c(C2CN(CCCS(C)(=O)=O)CCO2)n1` (configuration not stated), the Percent Effect in test [1] is -3.39%; in test [2] it was -21.5%.

On to `COC(=O)c1cccn1C1CCN(C(=O)c2cc(C)ccc2O)CC1`, for which the Percent Effect in test [1] worked out at 3.4%; in test [2] it was 21.2%.

As for `C[C@@H]1CN(C(=O)c2ccc(C#N)nc2)CC[C@@]1(O)C1CCOCC1`, the Percent Effect is -2.71% in test [1] and -2.97% in test [2].

As to `CC(NC(=O)C1=NN(C)C(=O)CC1)c1ccc(Cl)cc1Cl` (configuration not stated), the results for the Percent Effect in test [1] and in test [2] were -11.1% and -19.3%, respectively.

Take `CCc1nc(C(=O)N2CCN(C)CC2C)nn1-c1ccccc1Cl` (configuration not stated): the figures for the Percent Effect in test [1] and in test [2] were 11.5% and 26.3%, respectively.
